The experiment has as its target furin, P09958. In words: furin cleavage Z-score vs untreated control; higher = more cleavage, active = 3.5 or more, inactive = 1 or less, 8 variable residues between constant flanks. Summed up: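 Cleavage by purified furin was measured on 8-mer peptides fused to a cDNA oligonucleotide and held on magnetic beads by their N-terminus. Reactions (0.01 ml, 1:10 enzyme:substrate) ran 7.5, 15 or 30 min in 50 mM HEPES pH 7.5 with CaCl2 and NaCl. Released DNA was adapter-tagged by PCR and sequenced, with read counts giving abundance. Log counts versus furin-free reactions were lowess-adjusted and scaled by median absolute deviation to give the cleavage Z-score.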

The other results are listed elsewhere or left out. How many sequences the whole screen found active is unknown.

Chain of furin, P09958 (P09958 whole entry, the tested form may be a part): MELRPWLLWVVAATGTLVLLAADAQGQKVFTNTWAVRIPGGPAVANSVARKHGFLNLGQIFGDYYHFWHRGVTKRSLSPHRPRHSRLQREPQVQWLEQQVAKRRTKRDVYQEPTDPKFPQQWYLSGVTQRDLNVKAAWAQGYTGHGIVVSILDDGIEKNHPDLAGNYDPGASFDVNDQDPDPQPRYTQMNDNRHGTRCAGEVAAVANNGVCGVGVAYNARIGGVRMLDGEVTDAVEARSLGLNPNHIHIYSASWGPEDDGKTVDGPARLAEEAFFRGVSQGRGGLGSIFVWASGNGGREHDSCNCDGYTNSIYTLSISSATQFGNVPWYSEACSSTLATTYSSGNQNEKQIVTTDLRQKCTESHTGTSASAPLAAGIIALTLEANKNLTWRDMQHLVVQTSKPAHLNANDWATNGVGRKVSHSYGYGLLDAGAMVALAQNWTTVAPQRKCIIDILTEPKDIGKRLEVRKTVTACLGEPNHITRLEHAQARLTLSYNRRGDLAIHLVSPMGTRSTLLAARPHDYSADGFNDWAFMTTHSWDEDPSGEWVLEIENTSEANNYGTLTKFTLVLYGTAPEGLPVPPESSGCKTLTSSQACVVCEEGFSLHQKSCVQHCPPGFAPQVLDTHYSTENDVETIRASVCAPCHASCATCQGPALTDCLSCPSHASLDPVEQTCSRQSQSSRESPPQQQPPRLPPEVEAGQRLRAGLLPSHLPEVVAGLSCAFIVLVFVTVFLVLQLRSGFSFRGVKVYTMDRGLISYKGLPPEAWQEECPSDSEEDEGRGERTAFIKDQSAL

As to CAEHRLEAACAGNASASA [HC479], the “furin cleavage Z-score” value was 1.04 (7.5 min), -1.24 (inactive) (15 min) and -0.381 (inactive) (30 min).

Regarding CAMEECSQPLAGNASASA [HC1759], the “furin cleavage Z-score” value (7.5 min) turned out to be 1.51, the “furin cleavage Z-score” value (15 min) was 1.8 and the “furin cleavage Z-score” value (30 min) is 0.466 (inactive).

On to CAEYVVCCSMAGNASASA [HC2129], for which the “furin cleavage Z-score” value was -0.0811 (inactive) (7.5 min), -0.535 (inactive) (15 min) and -0.778 (inactive) (30 min).

For the sequence CASTPCSFHLAGNASASA [HC2527], the “furin cleavage Z-score” value (7.5 min) is -0.634 (inactive), the “furin cleavage Z-score” value (15 min) was 0.268 (inactive) and the “furin cleavage Z-score” value (30 min) is 1.39.

For CAAAYCLSTGAGNASASA [HC996], the “furin cleavage Z-score” value runs as follows: (7.5 min) 0.288 (inactive); (15 min) 0.367 (inactive); (30 min) -0.487 (inactive).

In the case of CANAYTTGPCAGNASASA [HC1192], the “furin cleavage Z-score” value reads like this: (7.5 min) 0.653 (inactive); (15 min) 0.298 (inactive); (30 min) 0.115 (inactive).

For CAMEECSQSLAGNASASA [HC1757], the “furin cleavage Z-score” value (7.5 min) is 0.758 (inactive), the “furin cleavage Z-score” value (15 min) was -0.436 (inactive) and the “furin cleavage Z-score” value (30 min) is 0.392 (inactive).

Regarding CAMRSRNGRWAGNASASA [FS-830], the “furin cleavage Z-score” value reads like this: (7.5 min) 0.613 (inactive); (15 min) 0.727 (inactive); (30 min) 2.67.

For CARAQRFWSWAGNASASA [FS-3242], the “furin cleavage Z-score” value (7.5 min) is -0.658 (inactive), the “furin cleavage Z-score” value (15 min) was -0.187 (inactive) and the “furin cleavage Z-score” value (30 min) was -0.233 (inactive).

CAHRCRHKRWAGNASASA [FS-133]: the “furin cleavage Z-score” value was 5.93 (active) (7.5 min), 10.1 (active) (15 min) and 8.03 (active) (30 min).

Turning to CATAKREKRWAGNASASA [FS-1421], the “furin cleavage Z-score” value runs as follows: (7.5 min) 7.45 (active); (15 min) 10.5 (active); (30 min) 8.76 (active).

As for CAEVVTSQWVAGNASASA [HC2222], the “furin cleavage Z-score” value reads like this: (7.5 min) -0.277 (inactive); (15 min) -0.189 (inactive); (30 min) 0.204 (inactive).

For the sequence CATTPCGGSWAGNASASA [HC62], the “furin cleavage Z-score” value runs as follows: (7.5 min) -1.67 (inactive); (15 min) 0.588 (inactive); (30 min) -0.211 (inactive).

Turning to CADTMEECSQAGNASASA [HC1818], the “furin cleavage Z-score” value is -0.715 (inactive) (7.5 min), -1.26 (inactive) (15 min) and -0.384 (inactive) (30 min).

On to CAVKGRGRRDAGNASASA [FS-889], for which the “furin cleavage Z-score” value (7.5 min) is 10.2 (active), the “furin cleavage Z-score” value (15 min) is 9.87 (active) and the “furin cleavage Z-score” value (30 min) was 8.49 (active).

Turning to CAVWKRRAEDAGNASASA [FS-2624], the “furin cleavage Z-score” value is, setting by setting: (7.5 min) 0.714 (inactive); (15 min) -0.547 (inactive); (30 min) 0.046 (inactive).

Turning to CALPGRDGRDAGNASASA [FS-457], the “furin cleavage Z-score” value reads like this: (7.5 min) -0.75 (inactive); (15 min) 1.1; (30 min) 0.0293 (inactive).

With CAVHVRIRRDAGNASASA [FS-1428], the “furin cleavage Z-score” value was 15.3 (active) (7.5 min), 15.9 (active) (15 min) and 11.3 (active) (30 min).

In the case of CALNERIRRDAGNASASA [FS-940], the “furin cleavage Z-score” value by setting is: (7.5 min) 13.3 (active); (15 min) 15.6 (active); (30 min) 11.4 (active).

On to CAGNNTLHCPAGNASASA [HC448], for which the “furin cleavage Z-score” value (7.5 min) was 0.837 (inactive), the “furin cleavage Z-score” value (15 min) is 0.103 (inactive) and the “furin cleavage Z-score” value (30 min) was 0.597 (inactive).

As to CAYSTYGKFLAGNASASA [HC807], the “furin cleavage Z-score” value runs as follows: (7.5 min) 0.775 (inactive); (15 min) -0.645 (inactive); (30 min) -0.0395 (inactive).

With CAHVGPGEGAAGNASASA [HC1113], the “furin cleavage Z-score” value reads like this: (7.5 min) -0.488 (inactive); (15 min) 0.461 (inactive); (30 min) -1.05 (inactive).

As to CAQKRREKKAAGNASASA [FS-79], the “furin cleavage Z-score” value is -0.611 (inactive) (7.5 min), 2.25 (15 min) and 1.6 (30 min).

Consider CARLCRSVSGAGNASASA [FS-1859], for which the “furin cleavage Z-score” value runs as follows: (7.5 min) 0.288 (inactive); (15 min) 0.971 (inactive); (30 min) 1.11.

With CARLEREKRAAGNASASA [FS-859], the “furin cleavage Z-score” value runs as follows: (7.5 min) 7.92 (active); (15 min) 10 (active); (30 min) 6.63 (active).

Regarding CARLCRRSRAAGNASASA [FS-1561], the “furin cleavage Z-score” value was 6.16 (active) (7.5 min), 7.37 (active) (15 min) and 6.05 (active) (30 min).

Take CAKERREKRAAGNASASA [FS-601]: the “furin cleavage Z-score” value (7.5 min) is 5.22 (active), the “furin cleavage Z-score” value (15 min) is 4.77 (active) and the “furin cleavage Z-score” value (30 min) is 4.29 (active).

Turning to CAKLKLTPIAAGNASASA [HC1637], the “furin cleavage Z-score” value by setting is: (7.5 min) -0.816 (inactive); (15 min) -1.09 (inactive); (30 min) -2.93 (inactive).

For CARLRDSGRAAGNASASA [FS-85], the “furin cleavage Z-score” value (7.5 min) is 0.0348 (inactive), the “furin cleavage Z-score” value (15 min) was -1.47 (inactive) and the “furin cleavage Z-score” value (30 min) is -0.955 (inactive).

CAKESRGARGAGNASASA [FS-447]: the “furin cleavage Z-score” value was -0.759 (inactive) (7.5 min), -0.656 (inactive) (15 min) and -0.69 (inactive) (30 min).

With CAKERRYARKAGNASASA [FS-257], the “furin cleavage Z-score” value runs as follows: (7.5 min) 4.36 (active); (15 min) 5.28 (active); (30 min) 4.54 (active).

On to CAHAPTGSGKAGNASASA [HC775], for which the “furin cleavage Z-score” value by setting is: (7.5 min) 0.395 (inactive); (15 min) -1.05 (inactive); (30 min) -0.0524 (inactive).

For CAMEGCSQHLAGNASASA [HC1716], the “furin cleavage Z-score” value (7.5 min) is 1.23, the “furin cleavage Z-score” value (15 min) is 0.47 (inactive) and the “furin cleavage Z-score” value (30 min) is 0.552 (inactive).

On to CAAEMEECSQAGNASASA [HC1783], for which the “furin cleavage Z-score” value is -0.835 (inactive) (7.5 min), 2.03 (15 min) and -0.939 (inactive) (30 min).

For CASTPCSSHLAGNASASA [HC2537], the “furin cleavage Z-score” value is, setting by setting: (7.5 min) -0.548 (inactive); (15 min) -0.18 (inactive); (30 min) 0.0993 (inactive).

CAEVVTSTFVAGNASASA [HC2227]: the “furin cleavage Z-score” value is 0.885 (inactive) (7.5 min), 0.0423 (inactive) (15 min) and 0.809 (inactive) (30 min).

In the case of CASRPSWGPTAGNASASA [HC212], the “furin cleavage Z-score” value was -1.22 (inactive) (7.5 min), 0.133 (inactive) (15 min) and -0.131 (inactive) (30 min).

For CAYRTRRKREAGNASASA [FS-637], the “furin cleavage Z-score” value is, setting by setting: (7.5 min) 9.23 (active); (15 min) 8.28 (active); (30 min) 6.71 (active).

For CAPTRRRWREAGNASASA [FS-1386], the “furin cleavage Z-score” value by setting is: (7.5 min) 5.77 (active); (15 min) 5.98 (active); (30 min) 7.12 (active).

For the sequence CAPSPEFFTEAGNASASA [HC1219], the “furin cleavage Z-score” value is -1.44 (inactive) (7.5 min), -0.301 (inactive) (15 min) and -0.0659 (inactive) (30 min).

In the case of CAYRFVAPGEAGNASASA [HC910], the “furin cleavage Z-score” value (7.5 min) is -0.691 (inactive), the “furin cleavage Z-score” value (15 min) is -0.942 (inactive) and the “furin cleavage Z-score” value (30 min) is -0.913 (inactive).

Turning to CAEVAERKREAGNASASA [FS-1195], the “furin cleavage Z-score” value was -1.19 (inactive) (7.5 min), 1.03 (15 min) and 0.657 (inactive) (30 min).

Consider CAIPKARRPEAGNASASA [HC193], for which the “furin cleavage Z-score” value reads like this: (7.5 min) -0.401 (inactive); (15 min) -0.306 (inactive); (30 min) -0.34 (inactive).

Take CAPSRRRKREAGNASASA [FS-1385]: the “furin cleavage Z-score” value was 13.2 (active) (7.5 min), 15 (active) (15 min) and 9.92 (active) (30 min).

Source of the values: the supplement of paper PMC3545927.
